Where “and” joins values, the source holds several entries; their conditions need not be identical. Identical values can stand only once. Out of some 290,000 compounds screened, about 1,800 (0.62%) were called active. The full list was thinned out, with actives kept by preference. Unmarked numbers belong to inactive results. Rule as the data show it: active = inhibition above about 50%; inactive = the rest.

A short description of the test: NOD2 signaling inhibitors, cell-based, luminescence, uHTS, HEK293 (AID 1566). The settings on record: HEK293 NOD2/NF-kB luciferase reporter, at 4 µM, hits give high values. A general note: Reporter assays use an easily measured gene product as a stand-in for the process of interest.
For orientation: inhibition means the change of the read-out against control, counted positive when it falls. With `COCC(C)n1c(C)cc(C(=O)COC(=O)CNC(=O)c2ccccc2)c1C` (stereo not drawn), the inhibition was 20.5%.
With `CC(c1cccnc1)N(C(=O)Nc1ccccc1)C1CCCCC1` (stereo not drawn) the figure was -11.5%.
`COc1ccc(S(=O)(=O)Nc2cccc(S(=O)(=O)N3CCCCCC3)c2)cc1`: the inhibition is -4.9%.
For `CCN1CCN(Cc2ccc(NC(=O)c3ccc(C)c(NC(=O)C(=O)c4c[nH]c5ccccc45)c3)cc2C(F)(F)F)CC1`, the inhibition was 57% (active).
For `Cc1ccc2nc(NC(=O)CSCc3ccccc3)sc2c1`, the inhibition is -2.4%.
With `C=CCOC(=O)C1=C(C)NC(C)=C(C(=O)OCC=C)C1/C=C/c1ccccc1`, the inhibition was -0.8%.
With `[O-][N+]1=C2CCC/C(=N\O)C2=NC12CCCCC2`, the inhibition was -8.9%.
For `Cc1ccc(C)c(S(=O)(=O)NCc2ccncc2)c1`, the inhibition was 22.5%.
With `CCN1CCN(Cc2ccc(NC(=O)c3cc(NC(=O)C(=O)c4c[nH]c5ccccc45)cc(OC)c3)cc2C(F)(F)F)CC1` the figure was 5.4%; with `CCc1nnc(NC(=O)CSc2nc(C)cc(C)c2C#N)s1`, -111%.
Regarding `COc1ccc(S(=O)(=O)N/N=C\c2ccc3c(c2)OCO3)c(OC)c1`, the inhibition is 51.2% (active).
Regarding `O=[N+]([O-])c1cc(Cl)ccc1NCCNc1ncc(C(F)(F)F)cc1Cl`, the inhibition was 12.4%.
In the case of `O=C(Oc1ccccc1C(=O)Nc1ccccc1)c1ccc(Br)c([N+](=O)[O-])c1`, the inhibition is -12.7%.
For the compound `Cc1cc(CNC(=O)c2cccc([N+](=O)[O-])c2C)c2ccccc2n1`, the inhibition was 31.5%.
`CCc1ccc(NC(=S)N2CCC(NC(=O)c3ccccc3)CC2)cc1`: the inhibition was 7.4%.
With `Cc1c(CC(=O)N[C@@H](C)C(=O)O)c(=O)oc2cc3occ(-c4ccccc4)c3cc12` the figure was 14%.
Regarding `O=C(N/N=C/c1ccccc1O)NC12CC3CC(CC(C3)C1)C2`, the inhibition is -29.5%.
As to `CN1C(=O)/C(=C/c2ccccc2F)Sc2ccc(C(=O)N3CCCC3)cc21`, the inhibition is 37.3%.
In the case of `COc1cc2cc(Br)cc(Br)c2nc1C`, the inhibition was 5.9%.
On to `CC(NC(=O)C1CCCO1)c1ccccc1` (stereo not drawn), for which the inhibition is 3.6%.
Regarding `CC1(C)c2ccccc2N2CCC(=O)NC21/C=C/c1ccco1` (stereo not drawn), the inhibition was 3.8%.
With `CN(Cc1ccccc1)c1ncnc2ccc(Br)cc12`, the inhibition was 20.7%.
With `Nc1ccc(S(=O)(=O)O)cn1`, the inhibition was 7.7% and 2.4%.
With `Cc1nc(N2CCN(S(=O)(=O)c3ccc(Br)cc3)CC2)c2c(C)c(C)sc2n1`, the inhibition was 45%.
For `C=CCc1cccc(/C=N/NC(=O)CNc2ccccc2)c1O`, the inhibition is 17.2%.
Turning to `N#C/C(=C(/O)COC(=O)c1ccccc1O)c1nc2ccccc2s1`, the inhibition was 52.7% (active).
As to `COC(=O)C1=C(C(=O)OC)[C@@H]2N(C)c3ccc(OC)cc3[C@@]23C[C@@H](C(=O)OC)N(C(=O)C2CCC2)C3=N1`, the inhibition is -5.5%.
On to `COC(=O)c1ccc(CC(=O)c2ccc(O)cc2O)o1`, for which the inhibition is 43.8%.

Source of the values: PubChem BioAssay AID1566 (Sanford-Burnham Center for Chemical Genomics, 2009).
